In PubChem BioAssay (Tox21):
Records with an inconclusive call do not appear. The source made the active and inactive calls. Unless noted, the call rests on the fitted dose curve; in most records, active means well fitted curve in the direction sought with a large enough effect in the repeat runs; inconclusive means weak or mixed curves; inactive means no such curve, though single readings can be large; an effect the other way counts as inactive or inconclusive.

Key:
[1] = qHTS assay to identify small molecule agonists of the hypoxia (HIF-1) signaling pathway - cell viability counter screen (AID 1224844; calls by dose curve; further: nearly all actives have a fitted effect of over 50% in size; further: potency means the concentration at half of the fitted maximal effect)
Outline: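 HRE-bla ME-180 cells in medium with 0.5% dialyzed FBS were preincubated 5 hrs at 37C, exposed to compounds for 17 hrs, then viability was read as CellTiter-Glo luminescence after 30 min at room temperature, in the reporter wells.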

[2] = qHTS assay to identify small molecule antagonists of the estrogen related receptor (ERR) signaling pathway from Tox21 library (AID 1224848); further: nearly all actives have a fitted effect of over 50% in size; further: potency means the concentration at half of the fitted maximal effect
Outline: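 Screening used an ERR reporter line supplied by NTP, exposed for 18 h at 37 C to library compounds delivered in DMSO. Signal was luciferase luminescence developed with ONE-Glo at room temperature for 30 min.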

[3] = qHTS assay to identify small molecule agonists of the estrogen related receptor (ERR) signaling pathway from Tox21 library (AID 1224849; calls by dose curve; further: nearly all actives have a fitted effect of over 15% in size); settings: ERR reporter cell line, ONE-Glo luciferase, 18 h; at 92.4 µM (top of the series) unless noted
Outline: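 ERR reporter cell line (NTP) seeded, rested 6 h at 37 C/5% CO2, then pinned with Tox21 compounds in DMSO. After 18 h at 37 C, ONE-Glo luciferase luminescence was read following 30 min at room temperature.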

[4] = qHTS RealTime-Glo MT Cell Viability Assay in HEK293 cells - 32 hour (AID 1224868); further: nearly all actives have a fitted effect of over 50% in size; further: potency means the concentration at half of the fitted maximal effect; on activity change, negative = cytotoxic: top concentration of the series differs between compounds
Outline: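 HEK293 cells were seeded at 600 cells/well together with NanoLuc luciferase and cell-permeant prosubstrate, preincubated 5 h at 37 C/5% CO2, then given compound in DMSO by pintool. Luminescence from viable-cell prosubstrate reduction was read repeatedly over 40 h.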

[5] = A CellTox Green Cytotoxicity Assay to monitor cytotoxicity in HEK293 cells - 0 hour (AID 1224869); further: nearly all actives have a fitted effect of over 50% in size
Outline: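 HEK293 cells premixed with CellTox Green dye were seeded at 600 cells/well and left 5 h at 37 C/5% CO2 before pin transfer of 23 nL compound in DMSO. Fluorescence from dye bound to dead-cell DNA was read during 40 h treatment.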

[6] = qHTS RealTime-Glo MT Cell Viability Assay in HepG2 cells - 40 hour (AID 1224870); further: nearly all actives have a fitted effect of over 50% in size; further: potency means the concentration at half of the fitted maximal effect
Outline: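 HepG2 cells mixed with RealTime-Glo MT reagents (NanoLuc plus cell-permeant prosubstrate) were seeded at 600 cells/well, incubated 5 h at 37 C/5% CO2, then pinned with compounds in DMSO; nonlytic luminescence tracked viability during 40 h treatment.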

[7] = qHTS assay to identify small molecule agonists of H2AX (AID 1224845; active means well fitted activation curve with a large enough effect in the signal ratio in the repeat runs, not every such curve was filed as active; the % refers to the signal ratio; further: potency means the concentration at half of the fitted maximal effect)
Outline: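 Wild-type CHO-K1 cells plated overnight, then exposed 3 hr at 37C to compounds at 15 concentrations (0.76% DMSO). Lysed, then HTRF anti-pH2AX(S139)-cryptate/anti-H2AX-d2 detection after 24 hr at room temperature; emissions 665 and 620 nm.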

[8] = qHTS assay to identify small molecule agonists of H2AX - cell viability counter screen (AID 1224847; calls by dose curve; further: nearly all actives have a fitted effect of over 30% in size; further: potency means the concentration at half of the fitted maximal effect; on activity change, negative = cytotoxicity: top concentration of the series differs between compounds)
Outline: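 Wild-type CHO-K1 cells (10% FBS medium) were plated overnight at 37C, exposed to compounds at 15 concentrations for 3 hr at 37C (0.76% DMSO final), and viability was read as CellTiter-Glo luminescence after 30 min at room temperature.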

[9] = qHTS RealTime-Glo MT Cell Viability Assay in HepG2 cells - 24 hour (AID 1224867); further: nearly all actives have a fitted effect of over 50% in size; further: potency means the concentration at half of the fitted maximal effect
Outline: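 HepG2 cells were seeded at 600 cells/well together with NanoLuc luciferase and a cell-permeant prosubstrate, preincubated 5 h at 37 C/5% CO2, then pin-dosed with compounds in DMSO. Nonlytic luminescence from viable cells was read at each time point.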

[10] = qHTS assay to identify small molecule agonists of the hypoxia (HIF-1) signaling pathway (AID 1224846; active means well fitted activation curve with a large enough effect in the signal ratio in the repeat runs, not every such curve was filed as active; the % refers to the signal ratio)
Outline: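 HRE-bla ME-180 cells (beta-lactamase reporter under hypoxia response element) were plated at 2,000 cells/well in medium with 0.5% dialyzed FBS, rested 5 hrs, then given compounds in DMSO for 17 hrs at 37C, 5% CO2. Reporter induction was read with CCF4-AM FRET substrate.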
On the % scale 0 is the no-effect control and ±100 the full control effect.

Clc1ccc(CCC(Cn2ccnc2)Sc2c(Cl)cccc2Cl)cc1 (configuration not stated)
inactive: activity change, positive = activation [3] -61.6% [at 42.5 µM] | Potency [5] | Potency [6]
active: Potency [1] 23.9 µM | Potency [2] 18.8 µM | Potency [4] 9.52 µM

CCc1cc(C)cc(CC)c1-c1c(OC(=O)C(C)(C)C)n2n(c1=O)CCOCC2
inactive: Potency [7] | Potency [8] | Potency [2] | activity change, positive = activation [3] -10% | Potency [9] | Potency [4] | Potency [5] | Potency [6]

COP(=O)(CCC(=O)NCO)OC
inactive: Potency [7] | outcome [10] | Potency [2] | activity change, positive = activation [3] 3.27% | Potency [9] | Potency [5] | Potency [6]

BrCC(Br)c1ccccc1 (configuration not stated)
inactive: Potency [7] | outcome [10] | Potency [9] | Potency [5] | Potency [6]

O=S(=O)(c1ccc(Cl)cc1)c1ccc(Cl)cc1
inactive: Potency [1] | activity change, positive = activation [3] -35.9% | Potency [9] | Potency [5]
active: Potency [2] 13.9 µM

O=C1NCN(c2ccccc2)C12CCN(CC1COc3ccccc3O1)CC2 (configuration not stated)
inactive: Potency [7] | outcome [10] | Potency [8] | activity change, positive = activation [3] 0.381% [at 42.5 µM] | Potency [5] | Potency [6]

CC(=O)[O-].[Tl+]
inactive: Potency [7] | outcome [10] | Potency [8] | Potency [9] | Potency [5] | Potency [6]

Clc1ccc(C(Cl)(Cl)Cl)c(Cl)c1
inactive: Potency [7] | Potency [8] | activity change, positive = activation [3] -45.2% | Potency [9] | Potency [5] | Potency [6]
active: Potency [2] 61.6 µM

CCOC(=O)c1ccccc1S(=O)(=O)NC(=O)Nc1nc(Cl)cc(OC)n1
inactive: Potency [7] | outcome [10] | Potency [9] | Potency [6]

ClC1=C(Cl)[C@]2(Cl)[C@H]3[C@H]([C@H]4C=C[C@H]3C4)[C@@]1(Cl)C2(Cl)Cl
inactive: Potency [7] | outcome [10] | Potency [8] | Potency [9] | Potency [4] | Potency [5] | Potency [6]

C=COCCCl
inactive: Potency [7] | outcome [10] | Potency [8] | Potency [2] | activity change, positive = activation [3] 14.7% | Potency [9] | Potency [4] | Potency [5] | Potency [6]

Brc1c(Br)c(Br)c(Oc2c(Br)c(Br)c(Br)c(Br)c2Br)c(Br)c1Br
inactive: activation (H2AX phosphorylation) [7] -7.06% [at 31.6 µM] | activity change, negative = cytotoxicity [8] 2.26% [at 31.6 µM] | activity, negative = inhibition [2] 6.83% [at 19 µM] | activity change, positive = activation [3] 3.27% [at 19 µM] | activity change, negative = cytotoxicity [9] -1.54% [at 15.8 µM] | activity change, negative = cytotoxic [4] 5.03% [at 15.8 µM] | cytotoxicity [5] -1.03% [at 15.8 µM] | activity change, negative = cytotoxic [6] -6.21% [at 15.8 µM]

CC(C)C1CCC(Cc2ccc(Cl)cc2)C1(O)Cn1cncn1 (configuration not stated)
inactive: activity change, positive = activation [3] -68.5% | Potency [5]
active: Potency [1] 54.4 µM | Potency [2] 27 µM | Potency [9] 43.2 µM | Potency [4] 12.2 µM | Potency [6] 48.5 µM

C=CC(=O)OCC(COC(=O)C=C)(COC(=O)C=C)COC(=O)C=C
inactive: activity change, positive = activation [3] -79.4% | Potency [5]
active: Potency [1] 6.92 µM | Potency [2] 13.7 µM | Potency [9] 6.16 µM | Potency [6] 5.49 µM

S=C=Nc1cccc2ccccc12
inactive: activity change, positive = activation [3] -54.3% | Potency [9] | Potency [5] | Potency [6]
active: Potency [1] 48.5 µM

CCOc1cc(C(C)(C)C)ccc1C1COC(c2c(F)cccc2F)=N1 (configuration not stated)
inactive: Potency [7] | outcome [10] | activity change, positive = activation [3] -39.5% [at 42.5 µM] | Potency [9] | Potency [5] | Potency [6]
active: Potency [8] 30.7 µM | Potency [2] 37.1 µM

N#CCc1ccc(Cl)cc1
inactive: Potency [7] | outcome [10] | Potency [2] | activity change, positive = activation [3] 1.98% | Potency [9] | Potency [4] | Potency [5] | Potency [6]

COc1ccc(/C(=C/C(=O)N2CCOCC2)c2ccc(Cl)cc2)cc1OC
inactive: Potency [7] | Potency [8] | Potency [2] | activity change, positive = activation [3] -10.9% | Potency [9] | Potency [5] | Potency [6]

O=C(CCl)Nc1ccccc1
inactive: Potency [8] | activity change, positive = activation [3] -72.1% | Potency [9] | Potency [5] | Potency [6]
active: Potency [7] 80 µM | Potency [2] 19.3 µM

O=C(O)c1cc[c]([Hg][Cl])cc1
active: Potency [1] 54.9 µM | Potency [9] 24.5 µM | Potency [6] 24.5 µM
inactive: Potency [5]

C=CC(=O)OCCCCOC(=O)C=C
inactive: Potency [2] | Potency [5]
active: Potency [7] 101 µM | activity change, positive = activation [3] -26.6% | Potency [9] 49 µM | Potency [4] 34.7 µM

CCOP(=O)(NC(C)C)Oc1ccc(SC)c(C)c1 (configuration not stated)
inactive: Potency [7] | Potency [9] | Potency [5] | Potency [6]
active: Potency [4] 12.3 µM

c1ccc2c(c1)OCC(C1=NCCN1)O2 (configuration not stated)
inactive: Potency [5]
active: Potency [7] 49.2 µM

C[C@@H]1O[C@@H](O[C@H]2C[C@@H](O)[C@]3(CO)[C@H]4[C@H](O)C[C@]5(C)[C@@H](C6=CC(=O)OC6)CC[C@]5(O)[C@@H]4CC[C@]3(O)C2)[C@H](O)[C@H](O)[C@H]1O
inactive: Potency [7] | Potency [5]

CC(=O)[O-].CC(=O)[O-].O.O.[Cd+2]
active: Potency [7] 62.7 µM
inactive: Potency [5] | Potency [6]

CC[C@H](C)[C@H]1O[C@]2(C=C[C@@H]1C)C[C@@H]1C[C@@H](C/C=C(\C)[C@@H](O[C@H]3C[C@H](OC)[C@@H](O[C@H]4C[C@H](OC)[C@@H](O)[C@H](C)O4)[C@H](C)O3)[C@@H](C)/C=C/C=C3\CO[C@@H]4[C@H](O)C(C)=C[C@@H](C(=O)O1)[C@]34O)O2
inactive: Potency [7] | activity change, positive = activation [3] -67% [at 42.5 µM] | Potency [5]
active: Potency [2] 7.2 µM

CCOC(=O)CC(=O)CCl
inactive: Potency [7] | Potency [8] | Potency [9] | Potency [5] | Potency [6]
